Compound activity: PubChem, National Center for Advancing Translational Sciences (NCATS)
Most compounds without a hit are left out; they make up all but 21% or so of the library.
NS1 inh – influenza NS1 inhibition; Potency, µM (doses to about 46.1 µM), for inactives: top-dose activity, positive = more growth; hit rate 0.4% among 270,000; calls by dose curve; further: potency means the concentration at half of the fitted maximal effect; actives are rising curves; nearly all actives have a fitted effect of over 50% in size
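Compounds were scored for reversing the slow growth caused by influenza A NS1 in S. cerevisiae, measured by optical density at 600 nm. Assay medium contained 2% galactose at pH 6.0; NS1-free yeast of the same strain were the positive control.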
SARS PLpro yeast – blocks SARS-CoV papain-like protease in a yeast assay | hit rate 0.19% among 330,000 | S. cerevisiae expressing SARS-CoV PLpro, growth rescue | AID 485353 | Potency, µM (doses to about 32.9 µM), inactives show at the top dose activity, positive = growth rescue, usual class: activators; calls by dose curve; further: potency means the concentration at half of the fitted maximal effect; 0% is about no effect; nearly all actives have a fitted effect of over 55% in size
Cycloheximide cs – counter-screen for Shiga toxin inhibitors: cycloheximide protein synthesis inhibition; max response, %; AID 2314; hit rate 12% among 300,000; cell reporter, cycloheximide protein synthesis inhibition counterscreen; in the data active means max response mostly above about 13%, no sharp cut-off; inactive means mostly below about 14%; further: read at 38.3 µM for the half of the compounds with a filed dose; 0% is about no effect
Pf growth 96h – P. falciparum growth inhibition at 96 hours; P. falciparum luciferase reporter growth, 96 h; Potency, µM (series often up to 28.7 µM), for the others: top-dose activity change, negative = inhibition, usual class: inhibitors; hit rate 6.9% among 320,000; AID 504834; further: potency means the concentration at half of the fitted maximal effect; on the % scale 0 is the no-effect control and ±100 the full control effect
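Erythrocytes infected with luciferase-expressing P. falciparum were dispensed at 2% hematocrit and 0.05% parasitemia (final), then incubated with compounds 96 hours at 37 C in 5% CO2. Luminescence after detection reagent addition reported growth.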
Shiga toxin inh – inhibitors of Shiga toxin in Vero cells. hit rate 9.2% among 290,000. inhibition, % at 38.7 µM. Vero cells, Shiga toxin protein synthesis inhibition reporter; in the data active means inhibition mostly above about 28%, no sharp cut-off; inactive means mostly below about 43%; further: 0% is about no effect
Pf growth 48h – P. falciparum growth inhibition at 48 hours (one generation) | hit rate 5.9% among 310,000 | AID 504832 | P. falciparum luciferase growth in erythrocytes, 48 h | Potency, µM (series often up to 28.7 µM), without a hit: top-dose activity change, negative = inhibition, hits mostly inhibitors; further: potency means the concentration at half of the fitted maximal effect; on the % scale 0 is the no-effect control and ±100 the full control effect
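Parasite viability was followed by luminescence of a genomically integrated firefly luciferase. Cultures held 0.1% parasitemia at 2% hematocrit (final), incubated under 5% CO2 at 37 C.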
* = called active by the depositor; ? = inconclusive; / = not tested or not shown; + = active, no number. Unless noted, the call rests on the fitted dose curve; in most records, active means well fitted inhibition curve with a large enough effect; inconclusive means small, poorly fitted or top-dose-only effect, or another doubt; inactive means no such curve, though single readings can be large or run the other way.

SMILES	NS1 inh	SARS PLpro yeast	Cycloheximide cs	Pf growth 96h	Shiga toxin inh	Pf growth 48h
Cn1c(-c2ccc(Cl)cc2)cnc1N	-2.7%	-5.4%	9.6	/	20.0	?
COCCOC(=O)C1=C(C)NC(=O)NC1c1cn(-c2ccccc2)nc1-c1cccs1 (stereo not given)	-7.4%	11.7%	0.9	49.6%	9.6	-20.3%
Cc1ccc(C)n1-c1ccc(N2CCOCC2)c(Br)c1	7.0%	?	-1.7	14.7µM*	-9.8	/
Cc1cc(C2=NNC(=NCCc3ccccc3)SC2)c(C)n1-c1c(C)n(C)n(-c2ccccc2)c1=O	7.9%	0.3%	-3.7	?	13.7	6.57µM*
Cc1noc(C)c1CSCC(=O)N1CCN(c2ccc([N+](=O)[O-])cc2)CC1	-46.5%	-1.9%	-4.7	11.7µM*	-6.6	/
O=C1c2ccccc2C(=O)N1CCCc1nc2ccccc2c(=O)n1CCCn1ccnc1	-6.9%	4.1%	-6.6	1.85µM*	-15.1	-27.0%
N=C1SCC(=O)N1c1ncc(Cc2cccc(Cl)c2)s1	-60.7%	-5.7%	-7.8	-24.9%	-21.8	?
OCC[n+]1c2ccccc2nc2ccc(N3CCOCC3)cc21	4.5%	-3.1%	-2.4	0.262µM*	15.0	0.329µM*
C=CCN=C1SC(C)C(=O)N1S(=O)(=O)c1ccccc1 (stereo not given)	?	3.9%	-1.0	7.38µM*	-13.1	6.1%
O=[N+]([O-])c1ccc2c(c1)Cc1cc(N=Cc3ccc4c(c3)OCO4)ccc1-2	-0.4%	/	/	/	/	/
CC1(C(=O)Nc2ccccc2)Cc2ccccc2C(=O)O1 (stereo not given)	0.9%	0.0%	-3.3	9.28µM*	-2.3	0.6%
CCN1CCN(CCCNC(=O)c2ccc3c(c2)NC(=O)c2ccccc2S3)CC1	-9.2%	-1.7%	-3.3	8.28µM*	0.9	14.7µM*
CCc1nnc(NC(=O)C2CCN(c3ncnc4sc(C)c(C)c34)CC2)s1	/	2.3%	/	41.3%	/	36.3%
CC(=O)Nc1cccc(Oc2ncnc3scc(-c4ccc(C)cc4)c23)c1	-14.7%	-13.6%	-6.2	?	-8.8	15.5%
COc1cccc(/C=C/C(=O)c2ccc(NC3=NCCCS3)cc2)c1	/	0.1%	17.8	33.4%	53.7	-22.5%
CCc1noc(C)c1C(=O)Nc1nc(-c2cc(OC)ccc2OC)cs1	/	2.6%	/	?	/	?
COC(=O)C1C(=O)c2c([nH]c(C(=O)OC3CCCCC3)c2C)CC1C (stereo not given)	?	-5.4%	30.9*	-13.7%	41.5*	79.0%
N#CCC(=O)N/N=C/c1ccccc1Cl	-1.8%	0.3%	3.8	?	24.9	182.2%
Nc1cccc(-c2nc3cc(S(=O)(=O)c4ccc5oc(-c6cccc(N)c6)nc5c4)ccc3o2)c1	19.7%	-3.0%	4.1	-18.6%	19.6	?
CC(C)c1ccc2oc3nc(N)c(C(=O)O)cc3c(=O)c2c1	/	-1.2%	7.9	10.2%	30.7	?
O=C(NCc1ccccn1)c1ccc(OC2CCN(Cc3ccccc3O)CC2)cc1	-8.2%	-4.8%	-3.3	?	-9.1	?
N#Cc1ccc(C23CC4(C2)[C@H](CN(P(=O)(c2ccccc2)c2ccccc2)[C@@H]4c2ccccc2)C3c2ccc(Cl)nc2)cc1 (stereo not given in full)	?	2.3%	0.6	4.15µM*	12.1	4.65µM*
COc1ccccc1CNC(=O)C1CCC(=O)N(CCCc2ccccc2)C1 (stereo not given)	-0.7%	-2.8%	-2.2	?	-3.5	16.2%
COc1ccc(NC(=O)c2ccccc2NC(=O)CSc2ccc(Cl)cc2)cc1	1.9%	19.9%	-3.6	?	2.6	48.8%
O=C(N/N=C/c1cccnc1)c1ccccc1	2.9%	-0.3%	25.4*	?	58.6*	31.1%
SMILES	NS1 inh	SARS PLpro yeast	Cycloheximide cs	Pf growth 96h	Shiga toxin inh	Pf growth 48h
CCOC(=O)[C@H]1[C@H]2COc3cc(OC)ccc3[C@@H]2N2C(=O)CN(Cc3ccc(OC)cc3)C(=O)[C@@]12C	/	-5.1%	/	?	/	11.7µM*
COc1cccc(NC(=O)c2cccc(N3C(=O)C4CCC(C)CC4C3=O)c2)c1 (stereo not given)	-1.4%	0.1%	-2.6	4.15µM*	-6.7	2.33µM*
Cc1c(N=C2NN=C(c3c[nH]c4ccccc34)CS2)c(=O)n(-c2ccccc2)n1C	8.2%	0.1%	-2.4	?	13.6	4.15µM*
COC(=O)c1ccc(Cn2nc([N+](=O)[O-])c(Br)c2C)cc1	-3.5%	-0.5%	-1.0	-4.1%	-10.8	?
NS(=O)(=O)c1ccc(CCNC(=O)CSc2nc3ccsc3c(=O)n2CC(=O)O)cc1	-1.3%	15.6%	-4.8	1.17µM*	-3.8	-11.2%
O=C(NCC1CCCCC1)c1cccc(S(=O)(=O)N2CCCC2)c1	/	-3.1%	/	?	/	10.4µM*
CCN1CCCC1CNC(=O)c1cc([N+](=O)[O-])c(N(C)C)cc1OC (stereo not given)	26.5%	-0.1%	-2.7	4.15µM*	4.6	2.6%
Cc1cccc(C)c1NC(=O)CN(C)CC(=O)c1c(N)n(Cc2ccccc2)c(=O)n(C)c1=O	/	-0.9%	/	-12.0%	/	11.7µM*
O=C1CC2(CCCCC2)Oc2ccc(O)cc21	-31.5%	-12.1%	-3.4	4.15µM*	-10.6	-24.4%
Cc1cccc(NS(=O)(=O)c2cc(C(=O)N3CCOCC3)ccc2Cl)c1	/	1.0%	8.7	?	5.3	32.0%
O=C1CCN(Cc2ccccc2)CCN1[C@H](CO)c1ccccc1	-1.4%	3.6%	1.4	0.8%	-0.8	1.4%
Cc1ccccc1OCC(=O)NCC(=O)N/N=C/c1cccc([N+](=O)[O-])c1	-1.4%	0.1%	-2.0	42.0%	-7.5	12.9%
O=C(CCSc1ccccc1)NCC1CCCO1 (stereo not given)	-11.4%	3.4%	29.4*	/	63.4*	73.1%
COCC1CCCN(C(=O)c2cc(COc3cncc(Cl)c3)on2)C1 (stereo not given)	-0.6%	-2.0%	40.7*	?	100.9*	107.4%
CN(CC(=O)Nc1ccc(F)c(F)c1)S(=O)(=O)c1cccc2cccnc12	10.2%	2.0%	-2.7	13.1µM*	6.5	1.8%
C=CCNc1nc2c(c(=O)[nH]c(=O)n2C)n1CCOc1ccccc1	1.4%	0.7%	-0.8	23.1%	/	4.3%
COc1cc(CNCCO)ccc1OCCc1ccccc1	6.4%	4.3%	12.7*	7.9%	10.8	-19.4%
COC(=O)Cn1cc(/C=C/c2cc[n+](C)cc2)c2ccccc21	-13.7%	-2.9%	0.2	-3.3%	-3.6	?
O=C1C2C3C=CC(C4CC34)C2C(=O)N1/N=C/c1ccc(-c2ccc(F)cc2[N+](=O)[O-])o1 (stereo not given)	-1.5%	16.0%	31.0*	4.65µM*	14.5	/
COc1ccc(-c2csc(NC(=O)Cc3ccccc3)n2)cc1OC	12.0%	5.9%	20.5	-11.6%	15.6	?
O=C(NC1(N2CCOCC2)CC1)c1ccc(Cl)cc1	2.7%	2.3%	-3.7	33.7%	1.9	-1.2%
CC1CCCC(C)N1C(=O)COC(=O)c1ccc2c(c1)OCO2 (stereo not given)	1.5%	-6.7%	16.9*	40.3%	43.2	42.2%
CC(=O)N1N=C(c2ccccc2)CC1c1cn(C)c2ccccc12 (stereo not given)	-15.6%	16.6%	52.0*	21.7%	115.4*	31.2%
